Assay results reported in PubChem BioAssay (NCATS).
Values joined by “and” are separate entries in the source; they are usually repeats but may differ in a detail not shown here. Equal entries are not always repeated. Inconclusive results are not listed. Entries that show only a call come without a potency. Active and inactive are the calls of the source. The call rests on the fitted dose curve; in most records, active means well fitted inhibition curve with a large enough effect; inconclusive means small, poorly fitted or top-dose-only effect; inactive means flat fitted curve, though single readings scatter.

Assay: qHTS for Inhibitors of Plasmodium falciparum (7G8) proliferation (AID 504316); further: nearly all actives have a fitted effect of over 65% in size
Conditions: P. falciparum 7G8 in erythrocytes, SYBR Green DNA, 72 h; series mostly up to 6.7 µM
Text: Plasmodium falciparum is a virulent malarial parasite that kills 1-2 million people worldwide each year. Malaria not only inflicts tremendous suffering and morbidity on the human population, but has dramatically influenced the course of civilization with profound sociological and economic implications (Shah, S. 2010). Transmitted by mosquitoes, the sporozoite form of the parasite enters the blood stream to infect hepatocytes, where they become merozoites that infect red blood cells (erythrocytes). Within erythrocytes, merozoites begin a […] cycle of growth and division, after which the parasite is released to infect new red blood cells. Gametocytes, which form within erythrocytes as well, circulate in the bloodstream and are ingested by the mosquito, thereby completing the life cycle (see CDC website). To profile malarial lines for differential chemical responses and to identify inhibitors of malarial growth, an assay that measures P. falciparum growth and replication within erythrocytes was employed. This assay uses a DNA binding fluorescent dye (SYBR Green) to detect parasite DNA following cell lysis. Because mature erythrocytes lack DNA, only Plasmodium-derived DNA is detected. The P. falciparum line cp250, derived from a malarial isolate from Cambodia, (Mu, J., et al. 2010) was added to the panel of lines, Dd2, HB3, 7G8 and GB4 in this study. Laboratory of Assay Development and Screening Technology [ADST] and NIH Chemical Genomics Center [NCGC] Boston University, Chemistry Department, Center for Chemical Methodology and Library Development [CMLD-BU] NIH National Institute of Allergy and Infectious Diseases [NIAID]
ADST Assay Protocol Summary: The 1536-well SYBR Green viability assay was based on the method of Bennett et al (2004) and described previously in 1536-well format (Yuan J., et al. 2009). For screening 3 ul culture medium was dispensed into 1536 well black clear bottom plates (Aurora Biotechnologies) using a Multidrop Combi (Thermo Fisher Scientific Inc.), 23 nL compounds in DMSO were added by a pin transfer (Cleveland, P.H. and Koutz, P.J, 2005) using a pin tool-based delivery system (Kalypsys), and 5 ul of erythrocytes infected with P. falciparum one of five lines (cp250, Dd2, HB3, 7G8 or GB4, 0.3% parasitemia, 2.5% hematocrit final concentration) were added. The plates were incubated at 37C in a humidified incubator in 5% CO2 for 72 h, and 2 ul lysis buffer (20 mM Tris HCl, 10 mM EDTA, 0.16% saponin, 1.6% triton X, 10X SYBR Green I (supplied as 10,000X final concentration by Invitrogen) was added to each well. The plates were mixed for 25 sec with gentle shaking and incubated overnight at room temperature in the dark. The following morning, fluorescence intensity at 485(14) nm excitation and 535(25) nm emission wavelengths was measured on an EnVision (Perkin Elmer) plate reader. Plate reads were normalized relative to the control inhibitor (0.29 uM artemisinin) and vehicle (DMSO) wells present on each plate and then corrected by an algorithm using vehicle-only control plates at the beginning and end of the compound plate stack. References Shah, S. (2010). The Fever: how malaria has ruled humankind for 500,000 years. New York, Sarah Crichton Books. CDC web site, http://www.cdc.gov/malaria/about/biology/index.html Mu, J., Myers, R.A., Jiang, H., Liu, S., Ricklefs, S., Waisberg, M., Chotivanich, K., Wilairatana, P., Krudsood, S., White, N.J., et Plasmodium falciparum genome-wide scans for positive selection, recombination hot spots and resistance to antimalarial drugs Nature Genetics 2010, 42, pp 268-271 Bennett TN, Paguio, M., Gligorijevic, B., Seudieu, C., Kosar, A. D., Davidson, E., and Roepe, P. D. Novel, rapid, and inexpensive cell-based quantification of antimalarial drug efficacy Antimicrobial Agents Chemother. 2004, 48(5): pp 1807-10 Yuan J, Johnson RL, Huang RL, Wichterman J, Jiang HY, Hayton K, Fidock DA, Wellems TE, Inglese J, Austin CP, Su XZ. […]
Potency means the concentration at half of the fitted maximal effect.

SMILES | Potency
CC(CCC(=O)OC[C@H]1O[C@H](C#Cc2ccccc2)C=C[C@H]1Oc1ccc(C)cc1)=NOC[C@@H](O)[C@H]1O[C@@H]2OC(C)(C)O[C@H]2[C@@H]1O | inactive
CC(=O)OC[C@H]1O[C@H](c2ccc(C(C)=O)cc2)C=C[C@H]1OC(C)=O | inactive
CCCCn1c(C)cc2c(c1=O)[C@H]1O[C@](c3ccsc3)(Cc3cc(OC)c(OC)cc31)O2 | inactive
CCCNC(=O)CC1OC(C2CCCCC2)Cc2ccccc21 (stereo not given) | inactive
C=CCOC(=O)N[C@@H](CC(C)C)C(C(=O)OC)=C(C)NCc1ccccc1 | inactive
O=P1(O)Oc2c(-c3ccccc3)cc3ccccc3c2-c2c(c(-c3ccccc3)cc3ccccc23)O1 | inactive
C=CC[C@@H]1C=C[C@H](ON=C(C)CCN2CCc3nc(CC)c(CC)cc3C2)[C@H](CO)O1 | 1.69 µM (active)
COCCN1C(=O)C2=C(C1=O)C1N(C)c3ccccc3[C@@]13C[C@@H](CO)N(S(=O)(=O)c1ccc(OC)cc1)C3=N2 (stereo not given in full) | inactive
COC(=O)C1=C(C)N(Cc2ccco2)C(=O)NC1c1ccc(Br)cc1 (stereo not given) | inactive
CC(C)=CCC12CC3[C@@H](O)C(C(=O)c4ccccc4)(C1=O)C(=O)C(CC=C(C)C)(C2=O)C3(C)C (stereo not given in full) | inactive
Cc1ccccc1Nc1oc(-c2ccccc2)nc1C(C)(C)C | 1.9 µM (active)
COc1ccc(-c2nc3c(c4c2C[C@H](c2ccccc2)OC4)CN(C(=O)c2cccnc2)CC3)c(C)c1 | 1.51 µM (active) and 1.69 µM (active)
CC1(C)O[C@H]2O[C@H]([C@H](O)CON=C3[C@H]4CCn5c(=O)n(-c6ccccc6)c(=O)n5[C@@H]4[C@H](O)[C@@H]4O[C@H]34)[C@H](O)[C@@H]2O1 | inactive
COC(=O)CCCC1=CC2=CC(=O)C(C)(OC(=O)c3cccs3)C(=O)C2=CN1CCCOC(C)C (stereo not given) | inactive
CCN1C(=NCCCOC(C)C)N[C@H](c2ccccc2)[C@H](C(=O)OC)[C@H]1C | inactive
CC#CCN1c2ccccc2[C@]23CCC(=O)N(Cc4cccc(C(F)(F)F)c4)C2=NC(C(=O)OC)=C(C(=O)OC)[C@H]13 | inactive
CCc1cc2c(nc1CC)CCN(CCC(C)=NO[C@H](C)c1cn([C@H](CO)Cc3ccccc3)nn1)C2 | 1.51 µM (active)
COC(=O)C1=C(C(=O)OC)[C@@H]2Nc3ccccc3[C@@]23C[C@@H](C(=O)OC)N(C(=O)Nc2ccc(C(F)(F)F)cc2)C3=N1 | inactive
COC[C@H]1O[C@H](c2ccccc2)C=C[C@H]1OCc1cccc(Br)c1 | inactive
CC1=C[C@@H](C)OC2(C1)C(=O)N(CC1CC1)c1cccc(Br)c12 (stereo not given in full) | inactive

SMILES | Potency
CC1=CC[C@@H](C)O[C@@]2(C1)C(=O)Nc1ccccc12 | inactive
COc1ccc(COC(=O)NN=C2C[C@@H](O)[C@@H](O)[C@@H]3[C@H]4C(=O)N(C[C@@H]5CCCO5)C(=O)[C@@H]4CC[C@H]23)cc1 | inactive
CCOC(=O)NN=C1C[C@@H](O)[C@@H](O)[C@@H]2[C@H]3C(=O)N(C[C@@H]4CCCO4)C(=O)[C@@H]3CC[C@H]12 | inactive
COc1cc2c(cc1OC)[C@@H]1O[C@](CCCCN3C(=O)c4ccccc4C3=O)(C2)OC2=C1C(=O)c1ccccc1C2=O | 1.51 µM (active)
C=CCC12OC3(OC)CC1[C@H](C)[C@@H](c1ccccc1)C2[C@]3(O)CC=C (stereo not given in full) | inactive
CC1(O)C(=O)C=C2C=C(CCCCOCc3ccccc3)OC=C2C1=O (stereo not given) | inactive
Cc1cc2c(nc1C)CCCN2CC(O)CN1CCCc2nc(-c3ccc(Br)cc3)ccc21 (stereo not given) | inactive
CCCCCCCc1cc2ccccc2c2c(C(=O)OCC)c(C(=O)OCC)c(C(=O)OCC)n12 | inactive
CC(=O)c1ccc(OCc2ccccc2)c(C)c1O | inactive
Cc1cc(O)cc(O)c1C(=O)OC1(C)C(=O)C=C2C=C(C=CCO)OC=C2C1=O (stereo not given) | inactive
C[C@H]1Cc2c(-c3ccccc3)nc3c(c2CO1)CN(C(=O)NCc1ccco1)CC3 | inactive
CC=CCCN1C=C(C(=O)OCC)C(c2ccccc2)NC1=O (stereo not given) | inactive
Cn1c(-c2ccccc2)c(O)c(=O)c2ccccc21 | inactive
C=C(C#Cc1ccc(OC)cc1)CCN1C=C(C(=O)OCC)C(c2ccccc2)NC1=O (stereo not given) | inactive
C=CCCN1C=C(C(=O)OCC)C(c2ccccc2)NC1=O (stereo not given) | inactive
C#CCN1C(=O)[C@@]2(CC(C)=CC[C@@H](C)O2)c2ccccc21 | inactive
CCOC(=O)CCN1C(=O)[C@@H]2[C@H]3[C@H](O)[C@H](O)CC(=NOCC(C)C)[C@@H]3CC[C@H]2C1=O | inactive
CCOC(=O)CN1C(=O)N[C@@H](c2cccc(C(F)(F)F)c2)[C@H](C(C)=O)[C@H]1C | inactive
C[C@@H]1CC[C@H]2C(=O)N3[C@@H](CC[C@@H](C)[C@@H]3c3ccc(-c4ccco4)cc3)C(=O)N2[C@@H]1c1ccc(-c2ccco2)cc1 | inactive
COC(=O)C1=C(C(=O)OC)[C@@H]2N(C)c3ccccc3[C@@]23C[C@@H](C(=O)OC)N(C(=O)NCCBr)C3=N1 | inactive
